This note sets out measurements from PubChem BioAssay (NCATS).

The structures appear in SMILES notation. Several values for one entry are separate records, joined by “and”; a condition that tells them apart may be missing. Equal values may be shown once. Records with an inconclusive call do not appear. Some structures have more than one record in an assay (separate samples or runs), and their calls can disagree. Activity calls are given as the source filed them. Unless noted, calls follow the shape of the full dose curve.

Assay [1] in a line: qHTS assay for small molecule antagonists of retinoid X receptor alpha signaling (AID 588546; active = well fitted inhibition curve with a large enough effect in the signal ratio, with a control signal flat, not every such curve was filed as active; the % refers to the signal ratio; also: potency is read from the fitted curve at half-maximal effect;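 as to max response: cells stimulated with 9-cis-retinoic acid as agonist; % is scaled to controls: 0 for no effect and ±100 for the full control effect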). To be noted: HEK293T RXRa-UAS-bla, beta-lactamase ratio, antagonist mode; measured here: W530 green channel, cytotoxicity proxy. A digest of the protocol: (§1)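 Beta-lactamase reporter inhibition, read as CCF4 fluorescence ratio (ex 405, em 460/530 nm) after 2 h at RT. HEK293T UAS-bla cells, 2500/well, were stimulated with 9-cis-RA at 500 or 100 nM final alongside test compound for 18 h at 37 C.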
(In general: qHTS replaces the single test concentration by a dilution series.)

Assay [2] addresses Retinoic acid receptor RXR-alpha (Homo sapiens) (UniProt P19793). The description is as above. To be noted: HEK293T RXRa-UAS-bla, beta-lactamase ratio, antagonist mode. In a few lines: as §1
The target in assay [3] is Peroxisome proliferator-activated receptor delta (Homo sapiens) (UniProt Q03181). The assay is described as follows: qHTS assay for small molecule antagonists of peroxisome proliferator-activated receptor delta signaling (AID 588535; active = well fitted inhibition curve with a large enough effect in the signal ratio, with a control signal flat, not every such curve was filed as active; the % refers to the signal ratio). To be noted: HEK293T PPARd-UAS-bla, beta-lactamase FRET ratio, 18 h; series mostly up to 76.7 µM. In a few lines: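 GeneBLAzer PPAR-delta-UAS-bla HEK293T cells in medium with 2% charcoal/dextran FBS were preincubated 5 hrs at 37 C, then given compounds, incubated 18 hrs at 37 C, and read by CCF4 beta-lactamase fluorescence; IC50 from Hill fits.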

The target in assay [4] is Peroxisome proliferator-activated receptor gamma (Homo sapiens) (UniProt P37231). The assay is described as follows: qHTS assay for small molecule agonists of peroxisome proliferator-activated receptor gamma signaling (AID 588536; active = well fitted curve in the direction sought with a large enough effect in the signal ratio, with a control signal flat, not every such curve was filed as active; the % refers to the signal ratio;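 also: 0% = DMSO basal wells and 100% = rosiglitazone at 2 µM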). The following applies: HEK293 PPARg-UAS-bla, beta-lactamase ratio, 16 h, percent of rosiglitazone response, DMSO as zero; series mostly up to 76.7 µM. In a few lines:
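HEK293 UAS-bla reporter line, 1% charcoal/dextran FBS; titration, 16 h, 37 C; CCF4 loading 2 h RT; fluorescence 460/530 nm. Normalized to rosiglitazone 2 uM = 100%, DMSO = 0%.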

Assay [5] has the same target. The assay is described as follows: qHTS assay for small molecule antagonists of peroxisome proliferator-activated receptor gamma signaling (AID 588537; active = well fitted inhibition curve with a large enough effect in the signal ratio, with a control signal flat, not every such curve was filed as active; the % refers to the signal ratio; also: potency is read from the fitted curve at half-maximal effect). The following applies: HEK293 PPARg-UAS-bla, beta-lactamase ratio, antagonist mode; series mostly up to 76.8 µM. In a few lines:
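PPAR-gamma-UAS-bla HEK293 cells (3000/well, 1% charcoal/dextran-stripped FBS) were preincubated 6-6.5 h at 37 C, given titrated compounds, then stimulated with 50 nM rosiglitazone for 16 h. Beta-lactamase activity was read with CCF4 dye; IC50 came from Hill fits.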

A short description of assay [6]: qHTS assay for small molecule agonists of retinoid X receptor alpha signaling (AID 588544). Also: potency is read from the fitted curve at half-maximal effect. The following applies: HEK293T RXRa-UAS-bla, beta-lactamase reporter, 18 h; 530 nm emission.
For assay [7], the target named is Retinoic acid receptor RXR-alpha (Homo sapiens) (UniProt P19793). The assay is described as above. To be noted: HEK293T RXRa-UAS-bla, beta-lactamase reporter, 18 h; series mostly up to 76.7 µM.
For assay [8], the target named is Thyroid hormone receptor beta (Homo sapiens) (UniProt P10828). The assay is described as follows: qHTS assay for small molecule agonists of thyroid hormone receptor beta signaling (AID 588545). To be noted: TR-UAS-bla GripTite HEK 293, beta-lactamase ratio, agonist mode, 18 h, percent of T3 response, DMSO as zero; series mostly up to 76.7 µM. In a few lines: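 In this cell-based screen, titrated compounds act on HEK 293 cells held in medium with 2% charcoal/dextran FBS, NEAA and pyruvate for 18 hrs at 37 C. Responses are expressed relative to T3 (10 nM) as 100% and basal DMSO as 0%.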

Assay [9] concerns the target Vitamin D3 receptor (Homo sapiens) (UniProt P11473). The assay is described as follows: qHTS assay for small molecule antagonists of vitamin D receptor signaling (AID 588541).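 Also: receptor activated by calcitriol during compound treatment; % is scaled to controls: 0 for no effect and ±100 for the full control effect.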 The following applies: HEK293T VDR-UAS-bla, beta-lactamase ratio, antagonist mode; series mostly up to 76.7 µM. In a few lines: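 VDR-UAS-bla HEK293T cells (2000/well, 2% charcoal-stripped FBS) were treated with titrated compounds plus 1-alpha,25-dihydroxyvitamin D3 (50 nM or 3 nM final) for 16 h at 37 C. CCF4 beta-lactamase fluorescence was read; Hill fits gave IC50.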

Assay [10] shares this target. The assay is described as follows: qHTS assay for small molecule agonists of vitamin D receptor signaling (AID 588543).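 Also: 0% = DMSO basal and 100% = reference agonist control.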 The following applies: HEK293T VDR-UAS-bla, beta-lactamase ratio, 16 h; series mostly up to 76.8 µM. In a few lines:
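Agonist-mode beta-lactamase reporter: HEK293T VDR-UAS-bla cells in charcoal-stripped 2% FBS, compound series 16 h 37 C, CCF4 2 h RT. EC50 from Hill fit, scaled against DMSO and 50 nM calcitriol control.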

Sequence of Peroxisome proliferator-activated receptor gamma (Homo sapiens) (P37231 whole entry, looked up): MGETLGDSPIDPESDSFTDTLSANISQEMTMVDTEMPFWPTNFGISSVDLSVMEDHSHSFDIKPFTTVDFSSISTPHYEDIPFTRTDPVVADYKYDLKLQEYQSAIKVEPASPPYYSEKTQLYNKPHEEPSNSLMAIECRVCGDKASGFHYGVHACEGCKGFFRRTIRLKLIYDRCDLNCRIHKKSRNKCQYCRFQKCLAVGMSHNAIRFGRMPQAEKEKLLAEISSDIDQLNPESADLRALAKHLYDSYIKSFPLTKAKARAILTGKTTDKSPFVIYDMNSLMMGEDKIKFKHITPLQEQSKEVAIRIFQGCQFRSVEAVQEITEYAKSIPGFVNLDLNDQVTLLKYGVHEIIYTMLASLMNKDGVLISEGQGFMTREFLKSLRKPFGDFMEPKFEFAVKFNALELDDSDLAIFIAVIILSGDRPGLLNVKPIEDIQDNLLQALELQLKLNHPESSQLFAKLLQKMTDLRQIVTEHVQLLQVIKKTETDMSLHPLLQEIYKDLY
Sequence of Thyroid hormone receptor beta (Homo sapiens) (P10828 whole entry, looked up): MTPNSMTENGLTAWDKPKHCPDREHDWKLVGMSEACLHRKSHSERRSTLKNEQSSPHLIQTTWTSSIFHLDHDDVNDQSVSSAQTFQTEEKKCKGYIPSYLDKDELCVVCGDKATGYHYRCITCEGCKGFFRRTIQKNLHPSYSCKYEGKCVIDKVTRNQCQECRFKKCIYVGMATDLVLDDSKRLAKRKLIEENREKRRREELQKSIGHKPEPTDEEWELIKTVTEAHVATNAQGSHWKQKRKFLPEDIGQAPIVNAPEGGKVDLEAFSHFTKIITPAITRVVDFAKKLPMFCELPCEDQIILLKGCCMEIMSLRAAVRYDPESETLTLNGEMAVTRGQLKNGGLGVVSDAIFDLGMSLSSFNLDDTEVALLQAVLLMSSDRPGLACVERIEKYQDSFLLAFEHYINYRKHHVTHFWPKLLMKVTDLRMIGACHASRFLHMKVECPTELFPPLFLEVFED
Sequence of Retinoic acid receptor RXR-alpha (Homo sapiens) (P19793 whole entry, looked up): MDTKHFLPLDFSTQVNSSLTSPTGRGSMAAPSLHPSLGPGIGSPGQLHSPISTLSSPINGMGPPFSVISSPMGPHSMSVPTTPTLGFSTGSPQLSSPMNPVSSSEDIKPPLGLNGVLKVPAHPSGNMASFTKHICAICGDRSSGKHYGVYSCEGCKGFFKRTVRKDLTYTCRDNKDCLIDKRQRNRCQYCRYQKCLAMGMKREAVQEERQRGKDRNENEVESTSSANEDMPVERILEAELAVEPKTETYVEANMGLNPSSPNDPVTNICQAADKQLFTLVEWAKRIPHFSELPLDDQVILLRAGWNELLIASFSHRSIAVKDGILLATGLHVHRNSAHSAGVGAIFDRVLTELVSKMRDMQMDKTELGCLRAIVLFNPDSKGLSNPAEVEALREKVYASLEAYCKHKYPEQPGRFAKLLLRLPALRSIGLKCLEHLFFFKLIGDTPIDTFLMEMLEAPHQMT
Sequence of Peroxisome proliferator-activated receptor delta (Homo sapiens) (Q03181 whole entry, looked up): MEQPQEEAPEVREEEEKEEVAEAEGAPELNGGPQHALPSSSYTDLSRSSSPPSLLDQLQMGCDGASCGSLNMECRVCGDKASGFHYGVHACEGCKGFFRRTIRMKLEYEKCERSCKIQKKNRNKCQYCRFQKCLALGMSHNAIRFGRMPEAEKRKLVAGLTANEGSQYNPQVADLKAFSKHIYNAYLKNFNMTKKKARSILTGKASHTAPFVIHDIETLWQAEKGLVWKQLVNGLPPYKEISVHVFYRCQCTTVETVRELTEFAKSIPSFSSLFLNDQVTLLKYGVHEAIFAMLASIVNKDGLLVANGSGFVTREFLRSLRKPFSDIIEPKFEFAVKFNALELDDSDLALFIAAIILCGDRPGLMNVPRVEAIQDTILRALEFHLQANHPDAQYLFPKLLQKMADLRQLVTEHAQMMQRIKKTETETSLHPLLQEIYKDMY
Sequence of Vitamin D3 receptor (Homo sapiens) (P11473 whole entry, looked up): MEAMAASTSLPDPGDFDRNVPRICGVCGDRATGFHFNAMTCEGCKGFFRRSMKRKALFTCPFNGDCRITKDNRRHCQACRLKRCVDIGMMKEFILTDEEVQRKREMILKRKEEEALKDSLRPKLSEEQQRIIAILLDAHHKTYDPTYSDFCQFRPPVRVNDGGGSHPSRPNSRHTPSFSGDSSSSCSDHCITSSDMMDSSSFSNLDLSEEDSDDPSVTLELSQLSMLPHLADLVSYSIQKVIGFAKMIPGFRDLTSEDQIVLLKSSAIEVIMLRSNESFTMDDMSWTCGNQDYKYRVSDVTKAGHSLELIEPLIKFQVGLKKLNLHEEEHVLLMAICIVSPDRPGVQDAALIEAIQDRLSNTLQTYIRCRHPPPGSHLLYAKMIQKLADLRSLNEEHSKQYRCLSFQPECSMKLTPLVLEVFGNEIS

Turning to `Cc1cc(SCc2sc(-c3ccc(C(F)(F)F)c(F)c3)nc2C)ccc1OCC(=O)O`, the max response in assay [1] is 25.2%; in [2], -3.24% (inactive).
Turning to `CCOP(=S)(OCC)Oc1cc(C)nc(C(C)C)n1`, the result in assay [3], in assay [4] and in assay [8] was inactive. For the same compound, the Potency entry in assay [5] and in [7] was “inactive” each time. In addition, the max response in assay [6] was -5.09% and -15.6%; in [1], -12.3% and -5.87%; in [2], -2.21% (inactive) and -10% (inactive).
On to `c1ccc2c(c1)Nc1ccccc1S2`, for which the outcome in assay [3], in assay [4] and in [8] was inactive. The Potency result in assay [5] is “inactive and 39.8 µM (active)”. For the same compound, the max response in [6] was 2.15% and 8.42%; in assay [1], -11.1% and -4.36%; in [2], 11.2% (inactive) and 0.985% (inactive). The Potency entry in [7] is “inactive”.
Take `C=C(C)[C@H]1Cc2c(ccc3c2O[C@@H]2COc4cc(OC)c(OC)cc4[C@@H]2C3=O)O1`: the Potency in assay [5] is 44.7 µM (active); in assay [2] it was 20 µM (active). In addition, the outcome in assay [8] was inactive. The max response in assay [1] stood at 12.4%.
With `O=c1[nH]c2ccccc2n1C1CCN(CCCC(c2ccc(F)cc2)c2ccc(F)cc2)CC1`, the max response in assay [1] is -25.7%. Also, in [2], the Potency is 17.8 µM (active).
Take `CCCC(C)(COC(N)=O)COC(=O)NC(C)C` (stereo unspecified): the result in assay [4], in assay [9], in assay [10] and in assay [8] was inactive. For the same compound, the Potency entry in assay [5] and in [7] was “inactive” each time. For the same compound, the max response in [6] was -3.14% and 6.33%; in assay [1] it was 3.28% and 3.87%; in [2] it was 1.9% (inactive) and -6.86% (inactive).
`Oc1cc(Cl)ccc1Oc1ccc(Cl)cc1Cl`: the outcome in assay [3], in [4], in assay [9], in assay [10] and in assay [8] was inactive. Further, in [5], the Potency entry was “inactive”. Also, in [1], the max response is -6.33%. In addition, the Potency in assay [2] was 44.7 µM (active).
Turning to `CNCC(O)c1ccc(O)cc1` (stereo unspecified), the outcome in assay [3], in assay [9], in assay [10] and in [8] was inactive. Besides, the max response in assay [6] is 4.18%; in [1], 8.32%; in assay [2] it was 7.59% (inactive). Further, in assay [7], the Potency result was “inactive”.
For `NCC(O)c1ccc(O)cc1` (stereo unspecified), the outcome in [4], in assay [9] and in assay [10] was inactive. Further, the max response was 14.7% in assay [6], 5.99% in assay [1] and 1.76% (inactive) in assay [2]. Besides, in assay [7], the Potency entry is “inactive”.
`Oc1ccccc1-c1ccccc1`: the outcome in assay [3], in assay [4], in assay [9], in assay [10] and in assay [8] was inactive. Moreover, in assay [5], the Potency was 39.8 µM (active) and inactive. Further, the max response in assay [6] was 9.97% and -12.1% and -6.9%; in [1], -4.16% and -11.3% and -6.05%; in assay [2], 10.1% (inactive) and -5.66% (inactive) and 6.56% (inactive).
In the case of `Nc1ccncc1`, the result in assay [3], in [9], in [10] and in assay [8] was inactive. Moreover, the max response in assay [6] was -10.7%; in [1], -5.09%; in [2] it was -7.1% (inactive). Further, the Potency entry in [7] was “inactive”.
`C[C@]12CCC(=O)C(O)=C1CC[C@@H]1[C@@H]2CC[C@]2(C)C(=O)CC[C@@H]12`: the result in assay [4], in assay [9] and in assay [10] was inactive. Moreover, the Potency entry in assay [5] and in [7] was “inactive” in each case. Also, the figures for the max response in assay [6], in assay [1] and in [2] were 21.6%, 17.4% and 13.8% (inactive), respectively.
In the case of `Oc1cccc2cccnc12`, the outcome in [3], in [4], in [9], in assay [10] and in assay [8] was inactive. Also, the Potency entry in assay [5] is “inactive”. In addition, the max response in [1] was 12%; in [2] it was -19.8% (inactive).
On to `CC(C)(C)CC(C)(C)c1ccc(O)cc1`, for which the result in assay [3], in [9] and in assay [10] was inactive. In addition, the max response in assay [6] was -53.5%. Besides, the Potency entry in assay [7] was “inactive”.
As for `C[C@]12C/C(=C/O)C(=O)C[C@@H]1CC[C@@H]1[C@@H]2CC[C@@]2(C)[C@H]1CC[C@]2(C)O`, the result in assay [10] and in [8] was inactive.
Regarding `CCn1cc(C(=O)O)c(=O)c2ccc(C)nc21`, the result in assay [3] was inactive. In assay [6], the max response amounted to 24.5%. Besides, the Potency result in assay [7] is “inactive”.
For the compound `OCCOc1ccccc1`, the outcome in assay [3], in assay [4], in assay [9], in assay [10] and in [8] was inactive. The Potency result in [5] was “inactive”. The max response in assay [6] was -2.94% and -12.9% and -4.25%; in assay [1], -0.71% and -11.6% and -11.4%; in assay [2] it was 15.3% (inactive) and -5.21% (inactive) and -13.9% (inactive).
`C[C@H]1O[C@@H](O[C@H]2[C@@H](O)C[C@H](O[C@H]3[C@@H](O)C[C@H](O[C@H]4CC[C@@]5(C)[C@H](CC[C@@H]6[C@@H]5CC[C@]5(C)[C@@H](C7=CC(=O)OC7)CC[C@]65O)C4)O[C@@H]3C)O[C@@H]2C)C[C@H](O)[C@@H]1O`: the outcome in assay [8] was inactive.
Consider `Oc1ccc(Cl)cc1Cc1ccccc1`, for which the result in [3], in assay [4] and in [8] was inactive. Further, the max response in [6] was -11.5% and -1.88%; in assay [1], -5.58%; in [2] it was -16.2% (inactive). Besides, the Potency in [7] was 35.5 µM (active) and 39.8 µM (active).
